From PubChem
KCNQ2 inh = inhibitors of rat KCNQ2 potassium channel; O88943; B-score at 10 µM; CHO-K1 KCNQ2, FluxOR thallium flux, 20 min; hits give low values; AID 2156; actives 1.1% (n = 310,000);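 active = fluorescence ratio B-score at most minus 3 library SDs, with starting brightness B-score within 2 library SDs, cut at about -5.5 in these data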
Target sequence (O88943 whole entry, looked up): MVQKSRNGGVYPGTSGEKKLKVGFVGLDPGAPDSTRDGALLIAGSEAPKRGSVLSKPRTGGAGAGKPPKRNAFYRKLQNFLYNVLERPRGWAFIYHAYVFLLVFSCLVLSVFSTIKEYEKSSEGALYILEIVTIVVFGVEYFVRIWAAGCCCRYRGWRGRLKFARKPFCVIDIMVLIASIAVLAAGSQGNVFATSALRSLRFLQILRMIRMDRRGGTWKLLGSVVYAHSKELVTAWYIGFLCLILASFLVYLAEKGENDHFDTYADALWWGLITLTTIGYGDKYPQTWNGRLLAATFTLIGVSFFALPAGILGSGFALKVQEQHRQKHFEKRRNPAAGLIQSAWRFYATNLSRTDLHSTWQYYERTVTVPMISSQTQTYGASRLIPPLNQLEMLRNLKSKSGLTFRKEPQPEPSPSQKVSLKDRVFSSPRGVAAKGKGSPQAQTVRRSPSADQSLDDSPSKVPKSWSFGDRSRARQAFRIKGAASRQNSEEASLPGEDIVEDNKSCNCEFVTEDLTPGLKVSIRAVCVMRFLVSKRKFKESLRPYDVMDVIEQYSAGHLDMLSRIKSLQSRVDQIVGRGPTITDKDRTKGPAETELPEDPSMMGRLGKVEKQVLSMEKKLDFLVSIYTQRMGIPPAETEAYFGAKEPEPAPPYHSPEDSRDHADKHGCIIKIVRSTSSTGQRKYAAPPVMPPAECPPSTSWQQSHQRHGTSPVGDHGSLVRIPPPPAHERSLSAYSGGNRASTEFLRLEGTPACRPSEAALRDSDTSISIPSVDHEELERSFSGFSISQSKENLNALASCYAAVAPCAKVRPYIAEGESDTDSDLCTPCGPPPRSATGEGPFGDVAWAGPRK
KCNQ2 pot = KCNQ2 (rat) channel potentiation. O88943. CHO-K1 KCNQ2, FluxOR thallium flux fluorescence; hits give high values. B-score at 10 µM. actives 0.54% (n = 310,000);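 active = fluorescence ratio B-score at least 3 SD of library B-scores, with initial fluorescence B-score within 3 of them, cut at about 5.3 in these data; same plate scores as AID 2156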;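 also: B-score of peak minus minimum over baseline fluorescence ratio after K+ and Tl+ stimulus; positive B-score means potentiation of KCNQ2 with more thallium influx and brighter signal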
KCNQ2 block conf = rat KCNQ2 channel inhibition, confirmatory screen; shares compounds with KCNQ2 inh; KCNQ2-expressing cells, thallium flux; hits give low values; activity change, negative = inhibition, % at 10 µM; actives 57% (n = 1,000); AID 493025;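 also: 0% = vehicle wells and values are ratio percent relative to vehicle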
KCNQ1 spec = selectivity of KCNQ2 inhibitors against human KCNQ1 | shares compounds with KCNQ2 inh | KCNQ1-expressing cells, FluxOR thallium flux fluorescence; hits give low values | activity change, negative = inhibition, % at 10 µM | actives 15% (n = 1,000);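 active = activity change at least 3 SD of negative controls below their mean in both duplicate wells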;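 also: CHO cells stably transfected with KCNQ1 and depolarized by potassium stimulus; peak minus minimum fluorescence over baseline after thallium addition; 0% = vehicle negative control and -100% = blank without thallium stimulus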
CHO parental ctr = counter-screen for KCNQ2 inhibitors: effect in parental CHO cells | shares compounds with KCNQ2 inh | thallium flux counter-screen; hits give low values | activity change, % at 10 µM | actives 14% (n = 1,000) | AID 493029;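 also: 0% = vehicle negative controls with stimulus buffer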
KCNQ2 inh confirm = rat KCNQ2 inhibition confirmed by electrophysiology; shares compounds with KCNQ2 inh; KCNQ2-expressing cells, automated patch clamp current; calls only at 10 µM; actives 49% (n = 550); AID 588531
Active calls of the source: *; i = inactive; . = no result shown; + = active, no number. Sampled rows, rich in hits. Any-hit rate of the full collection: about 1.6%. Unless noted, no rule for the calls is given here.

SMILES | KCNQ2 inh | KCNQ2 pot | KCNQ2 block conf | KCNQ1 spec | CHO parental ctr | others
CSc1ccccc1NC(=O)CN(c1cc(C)cc(C)c1)S(C)(=O)=O | i | . | . | . | .
COc1ccc(NC(=O)NC2CCCc3ccccc32)cc1 (stereo not given) | i | . | . | . | .
Cc1onc(-c2c(Cl)cccc2Cl)c1/C(N)=N/OC(=O)C(C)(C)C | i | 0.14 | . | . | .
Nc1ncnc2c1cnn2-c1ccccc1 | i | 1.19 | . | . | .
COc1ccc(C(=O)Nc2cc(OC)cc(OC)c2)cc1 | i | 4.39 | . | . | .
Cc1ccc2nc(-c3ccccc3)cc(C(=O)N3CC(C)OC(C)C3)c2c1 (stereo not given) | -9.27* | -9.27 | -30.0%* | i | i | KCNQ2 inh confirm=+
CCOc1ccccc1NS(=O)(=O)c1ccc2oc(=O)ccc2c1 | i | . | . | . | .
Cc1ccccc1-n1nnnc1SC(C)C(=O)NC1CCCc2ccccc21 (stereo not given) | -8.81* | -8.81 | -37.0%* | -37.5%* | -31.0%* | KCNQ2 inh confirm=+
COc1ccc(CNC(=O)C(c2cccs2)N(Cc2ccco2)C(=O)Cc2cccs2)cc1 (stereo not given) | -14* | -14 | -29.0%* | i | i | KCNQ2 inh confirm=+
CCCCn1c(NCc2ccc3c(c2)OCO3)nc2ccccc21 | -8.51* | -8.51 | -33.0%* | i | i | KCNQ2 inh confirm=+
O=c1oc2cc(OCCO)ccc2c2c1CCCC2 | i | . | . | . | .
CCN(CC)S(=O)(=O)c1ccc(C(=O)NC(=S)N(CCO)Cc2ccccc2)cc1 | i | 1.41 | . | . | .
CCOc1cc(CNCc2ccccn2)cc(Cl)c1OCC | i | . | . | . | .
O=C(c1ccccc1)c1nc2ccccc2n(CCCn2c(=O)c(C(=O)c3ccccc3)nc3ccccc32)c1=O | -9.01* | -9.01 | i | i | i
COc1ccc(C(=O)Oc2ccc(N(C)S(=O)(=O)c3ccccc3)cc2)cc1[N+](=O)[O-] | i | 0.3 | . | . | .
COc1ccc(-c2cc(C(=O)N(C)Cc3ccc(F)cc3)c3ccccc3n2)cc1OC | -7.49* | -7.49 | -53.0%* | -47.5%* | -55.5%* | KCNQ2 inh confirm=+
O=C(/C=C/c1c(F)cccc1Cl)NCCCN1CCOCC1 | i | . | . | . | .
O=C(Nc1ccc(F)cc1)c1sccc1SCc1cccc(C(F)(F)F)c1 | i | . | . | . | .
COc1ccc(-c2oc3c4c(cc(OC)c3c(=O)c2CC=C(C)C)OC(C)(C)C=C4)c(OC)c1 | -9.01* | -9.01 | i | i | i
COCC1CCN(C(=O)c2cc(COc3ccc4c(c3)CCCC4)on2)C1 (stereo not given) | i | 0.7 | . | . | .
CCC(=O)N(CCC(c1ccc(C)cc1)c1ccco1)Cc1ccco1 (stereo not given) | -10.2* | -10.2 | i | i | i
CCCCCCCCN1[C@@H](CC(=O)OCC)c2cc(F)ccc2S1(=O)=O | i | . | . | . | .
COc1cc(C(=O)Nc2cc(-c3ccccc3)[nH]n2)cc(OC)c1OC | -6.6* | -6.6 | -25.0%* | i | i | KCNQ2 inh confirm=i
CCCCCCNCC(=O)N1CCC(Cc2ccccc2)CC1 | i | . | . | . | .
O=[N+]([O-])c1cccc(/C=N/Nc2nc(N3CCCCC3)nc(N3CCCCC3)n2)c1 | -7.67* | -7.67 | -34.0%* | i | i | KCNQ2 inh confirm=i
SMILES | KCNQ2 inh | KCNQ2 pot | KCNQ2 block conf | KCNQ1 spec | CHO parental ctr | others
CCc1ccc(NC(=O)C2CCCCC2C(=O)O)cc1 (stereo not given) | i | 0.17 | . | . | .
O=C(Cc1ccccc1)NNC(=O)Cc1ccccc1 | i | . | . | . | .
C#CCOC(=O)c1cc(Cl)c(=O)n(Cc2ccc(Cl)cc2Cl)c1 | i | 0.87 | . | . | .
CC(=O)Nc1ccc2c(c1)CCc1ccccc1-2 | i | . | . | . | .
CCOC(=O)c1cnc2c(OC)cccc2c1N1CCN(c2ccccc2OC)CC1 | -12.1* | -12.1 | -29.5%* | i | i | KCNQ2 inh confirm=i
COc1cccc(NC(=O)CSc2nc3c(sc4ccccc43)c(=O)n2CCN(C)C)c1 | i | 0.49 | . | . | .
O=C(COc1ccc(Cl)cc1)N(Cc1ccccc1)c1ccccn1 | -9.06* | -9.06 | i | i | i
COc1ccc(CNC(=S)NC2CCCC2)cc1 | i | 0.39 | . | . | .
Cc1c(CN2CCC(n3nccc3NC(=O)C3CCOC3)CC2)[nH]c2ccccc12 (stereo not given) | i | 0.76 | . | . | .
Cc1ccc(C)c(Cn2nnc3c(=O)[nH]c(C4CCCN(S(=O)(=O)Cc5ccccc5)C4)nc32)c1 (stereo not given) | i | 0.31 | . | . | .
CCn1c(N2CCN(C(=O)C34CC5CC(CC(C5)C3)C4)CC2)nc2ccccc21 | -8.62* | -8.62 | -40.0%* | -37.0%* | -36.5%* | KCNQ2 inh confirm=+
O=C(CCn1c(=O)[nH]c2ccsc2c1=O)N(CCc1ccccc1)Cc1ccccc1 | -7.42* | -7.42 | -25.5%* | i | i | KCNQ2 inh confirm=+
CC(C)NC(=O)C(=O)NCCCN1CCOCC1 | i | 0.15 | . | . | .
Cc1cc([N+](=O)[O-])nn1CCCC(=O)N1CCN(c2ccccc2)CC1 | i | 1.5 | . | . | .
CC(C)C[C@H](NC(=O)Nc1ccc2c(c1)OCCO2)C(=O)O | i | 0.75 | . | . | .
O=C(COC(=O)CCSc1ccc(Cl)cc1)NCc1ccco1 | -8.05* | -8.05 | i | i | i
O=[N+]([O-])c1ccc(N2CCc3ccccc3C2)cc1 | -7.08* | -7.08 | i | i | i
Cc1ccc(C(=O)NCC(=O)N/N=C/c2sccc2C)cc1[N+](=O)[O-] | i | . | . | . | .
Cc1ccccc1CC1(CO)CCCN(C(=O)CCC(=O)c2ccccc2)C1 (stereo not given) | -8.55* | -8.55 | -29.5%* | i | i | KCNQ2 inh confirm=+
COc1ccc(-c2cc(C(=O)Nc3ccc(C(N)=O)cc3)c3ccccc3n2)cc1OC | i | . | . | . | .
O=[N+]([O-])c1c(NCCO)cc(N2CCCCCC2)c2nonc12 | i | . | . | . | .
Nc1nonc1-n1nnc(C(=O)N/N=C/c2ccc(OCc3ccccc3)cc2)c1CNc1ccccc1 | i | . | . | . | .
Cc1ccc(-c2cc(C(=O)N3CCC(C)CC3)c3ccccc3n2)cc1 | -8.3* | -8.3 | -29.0%* | i | i | KCNQ2 inh confirm=i
O=C(COC(=O)CNC(=O)c1ccc(Cl)cc1Cl)NC1CCCCC1 | i | 0.43 | . | . | .
COc1cc(C(=O)OCC(=O)c2c[nH]c3ccccc23)ccc1OCC(=O)N1CCOCC1 | i | . | . | . | .
COc1ccccc1OCC(=O)Nc1cc(Cl)ccc1Oc1ccccc1 | -10* | -10 | -32.5%* | -35.0%* | -30.5%* | KCNQ2 inh confirm=+
Cc1cccc(-c2cc(C(=O)N/N=C/c3cccnc3)c3ccccc3n2)c1 | i | . | . | . | .
Cc1nn(C(C)C(=O)NCCCN(Cc2ccccc2)C(C)C)c(=O)c2c1sc1ccccc12 (stereo not given) | i | 0.8 | . | . | .
CCOC(=O)c1c(NC(=O)CS(=O)(=O)c2cn(CC)c3ccccc23)sc2c1CCCCC2 | -7* | -7 | -25.0%* | i | i | KCNQ2 inh confirm=+
